# Assay outcomes as filed in PubChem BioAssay.
# Only some compounds are listed: those with a hit (about 1.2% of all), similar ones and a draw of the others.
# Mtb UGM inh: Mtb UDP-galactopyranose mutase inhibition. AID 504406. 320,000 tested, 0.06% active. inhibition, % at 10 µM. purified UGM, fluorescence polarization probe displacement. P9WIQ1; in the data active means inhibition above about 10%, passing the limit was not always enough
# Rv3671c protease: Rv3671c (M. tuberculosis) protease inhibition | inhibition, % at 5.96 µM | P9WHR9 | 320,000 tested, 0.048% active; in the data active means inhibition above about 38%;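 further: extracellular domain of Rv3671c used as enzyme; 0% = enzyme with DMSO and 100% = no enzyme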
# SSB-PriA inh: inhibitors of Klebsiella pneumoniae PriA binding to SSB C-terminal tail; AlphaScreen SSBct-PriA binding, biotinylated peptide; inhibition, % at 33 µM; 430,000 tested, 0.6% active; AID 1272365; in the data active means inhibition mostly above about 37%, no sharp cut-off; inactive means mostly below about 20%;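 further: plate controls were negative control peptide for no effect and reference peptide for full effect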
# PrP UTR inh: suppresses PrP 5' UTR mRNA reporter expression. inhibition, % (concentration not given with the values). AID 488862. cell-based PrP 5' UTR mRNA reporter, plate reader. 340,000 tested, 0.35% active; in the data active means inhibition above about 52%; further: 0 = median of the neutral control wells
# FadD28 binding: blocks FadD28 binding to the bisubstrate probe. fluorescence polarization. inhibition, % at 12.5 µM. 360,000 tested, 0.22% active; in the data active means inhibition above about 8.5%, passing the limit was not always enough
# PrPC TRFRET: inhibitors of human cell surface prion protein PrPC | TR-FRET read-out | inhibition, % at 13.8 µM | 370,000 tested, 0.43% active | AID 720596; in the data active means inhibition above about 24%; further: 0% = median of the test wells and 100% = reference compound wells
# PrPC TRFRET cf: cell surface PrPC inhibition, TR-FRET confirmation | shares compounds with PrPC TRFRET | cell surface PrPC level | inhibition, % at 13.8 µM | 1,500 tested, 65% active | AID 743200; in the data active means inhibition above about 25%
# LD9 tox: LD9 cell cytotoxicity, PrPc inhibitor counter-screen. shares compounds with PrPC TRFRET. LD9 cells cytotoxicity, luminescence viability. inhibition, % at 13.8 µM. 1,500 tested, 29% active. AID 743201; in the data active means inhibition above about 9.5%
# * = called active by the depositor; / = not tested or not shown.
SMILES,Mtb UGM inh,Rv3671c protease,SSB-PriA inh,PrP UTR inh,FadD28 binding,PrPC TRFRET,PrPC TRFRET cf,LD9 tox
Cc1ccc(CN2CCCCC(NC(=O)Nc3ccccc3-c3ccccc3)C2=O)cc1 (centres undefined),/,/,/,/,/,30*,18,-3
CC(=NNc1nc2ccccc2o1)c1cc2ccccc2cn1,/,/,41*,17,-2,27*,32*,49*
COc1cccc2cc(C(=O)C3=C(O)C(=O)N(CCN(C)C)C3c3ccc(Cl)cc3)oc12 (centres undefined),0,7,-1,-36,-2,41*,52*,-3
COc1ccccc1N1C(=O)NC(=O)/C(=C/c2ccc([N+](=O)[O-])s2)C1=O,3,-9,9,/,/,-3,/,/
CC(C)(C)NC(=O)CN(C(=O)CCN1CCCc2ccccc21)C(C)(C)C,-1,-4,-6,-25,0,8,/,/
Cc1cc(C)cc(NC(=O)C2CCCN2S(=O)(=O)c2ccc3c(c2)C(C)(C)C(=O)N3C)c1 (centres undefined),0,-4,-7,-28,-2,37*,19,-4
COc1cc(C(=O)Nc2nnc(-c3cccc(S(C)(=O)=O)c3)o2)cc(OC)c1OC,/,/,7,/,/,/,/,/
CCOC(=O)c1c(NC(=O)COc2ccccc2C#N)sc2c1CC(C)(C)NC2(C)C,-1,0,4,-4,-2,117*,104*,31*
CC(NC(=O)c1cc(COc2ccc3ncccc3c2)on1)c1ccc(F)cc1 (centres undefined),0,-5,1,-1,-1,33*,34*,11*
CC(C)(C)NC(=O)C(c1ccncc1)N(Cc1ccc(F)cc1)C(=O)c1ccc(-c2ccccc2)[nH]1 (centres undefined),-2,-1,-7,-6,-3,27*,15,-4
COCCn1c(C)cc(O)c(C(c2ccccc2OC)N2CCN(c3ccc(F)cc3)CC2)c1=O (centres undefined),/,/,-2,/,/,/,/,/
Cc1ccccc1N1C(=O)CC(Sc2nnc(-c3ccccc3)o2)C1=O (centres undefined),-1,7,-9,0,-3,30*,21,-2
O=C(Cc1ccccc1)OCn1nnc2ccccc2c1=O,2,-2,-3,-18,-1,37*,6,0
O=C(CSc1ccc(F)cc1)NC1CCCC(O)C1 (centres undefined),/,/,-18,/,/,/,/,/
O=C(NC(=S)NC1CCS(=O)(=O)C1)c1ccc([N+](=O)[O-])cc1 (centres undefined),/,/,9,/,/,/,/,/
COCCOc1ccc(C(=O)NCc2ccccc2-c2ccsc2)cc1,/,/,-5,/,/,/,/,/
Cc1cccc(N2CCN(C(=O)c3nc(-c4cnccn4)no3)CC2)c1,/,/,-10,/,/,/,/,/
O=C(Nc1nc(-c2ccccn2)cs1)c1ccc(-n2cnnn2)cc1,/,/,48,/,/,/,/,/
S=c1nc(C2CCCCC2)[nH]c2ccccc12,2,-3,-7,-15,-1,32*,38*,-6
Cc1ccc(S(=O)(=O)Nc2ccc3c(c2)N(C)C(=O)C(C)(C)CO3)cc1Cl,/,/,5,/,/,/,/,/
O=C(NCCNc1ccc(Nc2ccncc2)nn1)c1ccccc1Cl,/,/,-14,/,/,/,/,/
O=C(COCc1ccccc1)NC1CCC(Oc2ncc(F)cn2)CC1 (centres undefined),/,/,-6,/,/,/,/,/
COc1cccc(C(=O)Nc2nnc(-c3ccc(Br)s3)o2)c1OC,/,/,-9,/,/,/,/,/
CC(=O)NC(c1ccc(Cl)cc1)c1ccc2cccnc2c1O (centres undefined),/,/,85,28,-3,40*,35*,33*
CC(C)c1ccc(-n2c(-c3ccccc3)c[n+]3c2CCc2ccccc2-3)cc1,/,/,-1,-8,-1,41*,50*,37*
SMILES,Mtb UGM inh,Rv3671c protease,SSB-PriA inh,PrP UTR inh,FadD28 binding,PrPC TRFRET,PrPC TRFRET cf,LD9 tox
CN(C(=O)COc1ccccc1C(=O)NCCOc1ccccc1)c1ccccc1,-1,-18,-15,-28,-1,80*,83*,95*
CS(=O)c1ccccc1O (centres undefined),1,-2,8,5,-2,3,/,/
CCS(=O)(=O)c1ncc(Cl)c(C(=O)Nc2ccc(S(=O)(=O)N3CCC(C)CC3)cc2)n1,2,-128,-5,-6,8.9*,79*,38*,100*
Cc1cc(C)n(-c2nc(-c3ccccc3)cc(=O)n2CC(=O)NCC2CCCO2)n1 (centres undefined),/,/,8,/,/,/,/,/
CCOC(=O)N=c1oc2ccccc2o1,/,/,-14,/,/,/,/,/
CC(O)(CNS(=O)(=O)Cc1ccccc1)c1cc2ccccc2o1 (centres undefined),/,/,0,/,/,/,/,/
O=S1(=O)N=C(N/N=C/c2ccccn2)c2ccccc21,2,-7,/,-22,1,-4,/,/
O=C(COc1cccc2cccnc12)Nc1cccc(S(=O)(=O)N2CCCC2)c1,-1,3,-3,3,-3,31*,5,0
O=C(COc1ccccc1F)NCC(c1ccsc1)N1CCc2ccccc2C1 (centres undefined),/,/,-8,/,/,/,/,/
CC(=O)Nc1cccc(NC(=O)c2cccc(-c3ccc(O)cc3)c2)c1,-1,-25,-1,-65,-5,-7,/,/
CC(C)Sc1nc(N)nc(-c2cccs2)c1C#N,1,-10,-33,-55,-1,30*,41*,3
Cc1cc(C)n2c(-c3ccccc3Cl)nnc2n1,-2,6,10,-16,-1,25*,5,2
C=C1CC2(CC(c3ccccc3)OC(c3ccccc3)C2)OC1=O (centres undefined),/,/,-3,-23,1,49*,9,70*
CCc1nc2ccccc2[nH]c1=O,1,-3,-16,1,-4,37*,0,-6
CC(C)N1C(=O)/C(=C/c2cc(Cl)c3ccccc3n2)SC1=S,/,/,4,/,/,/,/,/
Cc1ccc(C)c(Nc2ccc(C(=O)NCCc3ccccc3)cn2)c1,0,12,2,4,-2,27*,4,-2
COc1cc(C(=O)Nc2scc(-c3ccccc3)c2C(=O)O)cc(OC)c1OC,5,6,0,-14,2,-1,/,/
c1ccc(-c2noc(-c3ccncc3)n2)nc1,3,-4,-7,-52,-2,-6,/,/
CCN(CC)S(=O)(=O)c1ccc(C(=O)NCc2ccc3c(c2)OCO3)cc1,1,-3,-9,-27,1,0,/,/
COC(=O)/C(C(C)=O)=C(/C=C/C=C/N(C)C)N(C)C,-1,12,-9,-5,-3,50*,7,4
CCn1c(=O)c(C(=O)NCc2ccc(OC)cc2)c(O)c2ccccc21,-1,6,0,-5,1,5,/,/
CCSc1nc(N)c2c3c(sc2n1)CCC3,2,-14,-12,-48,-4,25*,39*,-3
CC(C)c1nnc(-c2cc3ccccc3n2CC(=O)Nc2cc(C(F)(F)F)ccc2Cl)o1,/,/,-5,/,/,/,/,/
CCn1c(C)cc(=O)c2cc(Br)ccc21,/,/,-21,/,/,/,/,/
